From PubChem BioAssay (NCI)
The panel holds about 83,000 compounds, 20% with a hit somewhere; the sample as a whole holds those more often.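 Activity criterion: percent growth below 10, measured after cells in 96-well plates were exposed to a single compound concentration for 48 hours.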 Values without a mark were called inactive. The source made the active and inactive calls.

Columns and labels:
Test in all cases: NCI-60 one-dose screen, 48 h (100 = growth as untreated, 0 = no growth, -100 = all killed)
Details in all cases: 10 µM
[1] = system: NCI-H23 lung
[2] = system: NCI-H226 lung
[3] = system: NCI-H322M lung
[4] = system: HOP-62 NSCLC
[5] = system: NCI-H460 lung
[6] = system: HOP-92 NSCLC
[7] = system: NCI-H522 lung
[8] = system: A549/ATCC NSCLC
[9] = system: 786-0 renal
[10] = system: COLO 205 colon
[11] = system: DU-145 prostate
[12] = system: K-562 leukemia
[13] = system: MALME-3M melanoma
[14] = system: MDA-MB-231 breast
[15] = system: RXF 393 renal
[16] = system: SF-268 CNS
[17] = system: SF-295 CNS
[18] = system: SF-539 CNS
[19] = system: UACC-257 melanoma
[20] = system: M14 melanoma

| Structure (SMILES) | growth [1] | growth [2] | growth [3] | growth [4] | growth [5] | growth [6] | growth [7] | growth [8] | growth [9] | growth [10] | growth [11] | growth [12] | growth [13] | growth [14] | growth [15] | growth [16] | growth [17] | growth [18] | growth [19] | growth [20] |
| --- | --- | --- | --- | --- | --- | --- | --- | --- | --- | --- | --- | --- | --- | --- | --- | --- | --- | --- | --- | --- |
| COc1cccc2c1C(=O)c1c(O)c3c(c(O)c1C2=O)C[C@@](O)(C(=O)COC(=O)c1cccnc1)C[C@@H]3OC1CC(N)C(O)C(C)O1 (stereo not given in full) | -24.7% (active) | -28.5% (active) | -19.5% (active) | -7.51% (active) | 4.13% (active) | -26.3% (active) | -75.6% (active) | -0.944% (active) | 3.23% (active) | -68.8% (active) | 7.78% (active) | 1.5% (active) | -66.7% (active) | -18.6% (active) | -64.5% (active) | -30% (active) | -56.8% (active) | -36.4% (active) | -54.7% (active) | -43.4% (active) |
| N#CN1CC[C@H](C(=O)Nc2ncc(-c3ccccc3)s2)C1 | -9.83% (active) | -6.52% (active) | 28.4% | -3.88% (active) | 2.02% (active) | 0.798% (active) | -35.6% (active) | -5.79% (active) | 3.56% (active) | -63.3% (active) | 0.607% (active) | 2.31% (active) | -16.4% (active) | 3.84% (active) | -45% (active) | 0.182% (active) | 18.8% | -16.9% (active) | -8.04% (active) | -7.98% (active) |
| CCn1nc(-c2ccccn2)c2cccnc2c1=S | 36.8% | 93.8% | 87.3% | 98% | 53.7% | 73.4% | 70.5% | 44.8% | 106% | 30.9% | 97% | 35.7% | 68.4% | 53.3% | 110% | 94.8% | 78.1% | 89.1% | 35.8% | 65% |
| CCOc1cc(Br)c(C(C)NC(=O)c2cccc(OC)c2)cc1OCC (stereo not given) | 79.7% | 89.2% | 94.3% | 87.3% | 78.1% | 8.9% (active) | 83.6% | 76.6% | 68.1% | 23.8% | 93.4% | 8.6% (active) | -9.34% (active) | 39% | 41.6% | 75.5% | 92.1% | 76.2% | -66.9% (active) | -67.2% (active) |
| CC(=O)O[C@H]1CC[C@@]2(C)[C@@H](CC[C@@H]3[C@@H]2CC[C@]2(C)C=C(C=O)C[C@@H]32)C1 | 73.6% | 119% | 90.9% | 33.3% | 103% | 76.2% | 93.1% | 95.3% | 102% | 95.4% | 49.5% | 82.3% | 66.8% | 103% | 120% | 66.6% | 97.1% | 92.7% | 98.6% | 65.3% |
| O=S(=O)(NC1c2ccccc2Oc2ccccc21)c1cc(Cl)ccc1Cl | 97.6% | 83.4% | 90% | 89.4% | 105% | 60.2% | 29.5% | 97.1% | 84.6% | 98.9% | 113% | 89.8% | 102% | 97.4% | 93.1% | 99.1% | 101% | 98.2% | 102% | 98.9% |
| COCCNCC(O)Cn1c2ccc(Cl)cc2c2cc(Cl)ccc21 (stereo not given) | -36.8% (active) | 43.1% | -20.1% (active) | 17% | 5.55% (active) | 135% | -62.8% (active) | -10.2% (active) | 21.9% | -67.9% (active) | 7.48% (active) | -17.1% (active) | -86.3% (active) | -33.1% (active) | 3.52% (active) | 7.96% (active) | -6.61% (active) | -85% (active) | -81% (active) | -87.4% (active) |
| CCCN(CCC)CCCNC(=O)c1cc2c(-c3ccc(OC)c(OC)c3)nn(C)c2s1 | 11.6% | 37.5% | 22% | 34.5% | 8.52% (active) | -7.72% (active) | -17% (active) | 9.14% (active) | 29.5% | 90.1% | 13% | 6.33% (active) | 27.6% | 21.8% | -2.45% (active) | 14.5% | 35% | 10.9% | 7.46% (active) | 9.55% (active) |
| Cc1nc(Nc2nc3ccccc3o2)nc(-c2cccc([N+](=O)[O-])c2)c1C(=O)Nc1ccc(F)c(Cl)c1 | 0.258% (active) | 10.3% | 24.9% | 16% | 2.04% (active) | -38.9% (active) | -20.5% (active) | 5.85% (active) | 18.4% | 9.63% (active) | 18.6% | 4.49% (active) | 6.18% (active) | -17.4% (active) | 29.4% | 11.9% | -40.7% (active) | 25.7% | -11.3% (active) | 15.6% |
| COc1cc(Cl)cc(-c2nn(-c3cccc(NC(=O)Nc4cccc(C(F)(F)F)c4)c3)cc2-c2ccncc2)c1 | -5.1% (active) | 3.94% (active) | 26.2% | 15.5% | -6.11% (active) | -27.3% (active) | -18.6% (active) | 8.08% (active) | 13.2% | -31.2% (active) | 15.9% | 7.61% (active) | -16.6% (active) | -9.21% (active) | 11.8% | 27.9% | -7.87% (active) | 17% | -11.7% (active) | 9.99% (active) |
| Oc1cc(O)c(Br)cc1Br | 110% | 103% | 91.8% | 105% | 108% | 85.4% | 88.8% | 98.9% | 93.1% | 101% | 107% | 97.5% | 120% | 112% | 110% | 100% | 98.7% | 96.4% | 102% | 92.9% |
| COc1ccc(-c2nnc(COc3ccc(NC(=O)Nc4cccc(C(F)(F)F)c4)cc3F)o2)cc1 | 56.6% | 87.9% | 43.4% | 67.4% | 39.3% | 25.5% | -21.2% (active) | 57.8% | 78.9% | 88.1% | 71.9% | 45.3% | 60.5% | 42.5% | 86.6% | 75.1% | 64.2% | 57.6% | 71.8% | 60.8% |
| O=S(=O)(NC1c2ccccc2Oc2ccccc21)c1ccccc1 | 98% | 95.3% | 91.6% | 90.1% | 107% | 63.8% | 31.3% | 98.4% | 82.1% | 95.6% | 112% | 91.3% | 97.8% | 100% | 86.6% | 98.9% | 97.8% | 93.7% | 98.2% | 98.7% |
| COc1ccc(-c2[nH]ncc2/C=C/c2cc(C(F)(F)F)[nH]c(=O)n2)cc1 | 99.4% | 96.9% | 98.1% | 96% | 110% | 59.3% | 75.7% | 104% | 89.8% | 113% | 108% | 86.7% | 76.1% | 103% | 125% | 97.5% | 94.7% | 86.7% | 98.3% | 98.7% |
| N#Cc1c2c([nH]c(=O)c1C(N)=O)CCCCC2 | 100% | 100% | 97.6% | 92.4% | 105% | 112% | 90.7% | 91.3% | 98.5% | 102% | 115% | 113% | 90.5% | 102% | 108% | 103% | 101% | 95.1% | 96.7% | 95.6% |
